Bioassay records: PubChem BioAssay, several laboratories
MITF TRPM1 inh – MITF TRPM1 promoter inhibition in SK-MEL-5 cells; SK-MEL-5 TRPM1 promoter luciferase, 24 h; AID 488899; 330,000 compounds, 0.83% hits; inhibition, % at 12.5 µM;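 active = mean inhibition across replicates of 60% or more, whatever share of single replicates reaches that level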
Shn3 inh set2 – inhibitors of Schnurri-3 3'UTR reporter in osteoblasts; inhibition, % at 12.5 µM; AID 588674; Clone20 osteoblast Shn3 3'UTR firefly luciferase, 24 h; 360,000 compounds, 0.52% hits;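 active = mean inhibition of at least 75% with every replicate also reaching 75%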
Peg3 promoter – inhibitors of Peg3 promoter. AID 588405. 360,000 compounds, 1.7% hits. inhibition, % at 20 µM. HeLa PEG-Prom luciferase reporter, luminescence, overnight;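 active = inhibition of at least 50% at 20 µM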
HIF-2a inh – inhibitors of HIF-2a | 786-0 RCC cells HIF-2a reporter, luciferase luminescence, overnight | inhibition, % at 18.8 µM | 360,000 compounds, 0.72% hits | AID 624352;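 active = inhibition of the luminescence signal of 40% or more relative to plate controls, in a single-dose primary screen at 18.75 µM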
CF NFkB block – inhibitors of cystic fibrosis induced NF-kB. KKLEB NF-kB-GFP reporter, PAF-induced, GFP fluorescence overnight. inhibition, % at 5 µM. 360,000 compounds, 0.86% hits;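 active = at least 50% inhibition at 5 µM, scaled per plate between neutral and stimulator controls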;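 also: PAF is a Pseudomonas aeruginosa culture filtrate used as stimulus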
KKLEB tox – CF airway cell cytotoxicity counter-screen. KKLEB CF airway cells viability, ATPlite luminescence, overnight; hits give low values; cells stimulated with P. aeruginosa culture filtrate. activity change (cytotoxicity), % at 5 µM. AID 602141. 360,000 compounds, 0.36% hits;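 active = corrected activity change at or below -50% at 5 µM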
CF NFkB inh conf – confirmation of cystic fibrosis induced NF-kB inhibitors. shares compounds with CF NFkB block. KKLEB CF airway cells, PAF-induced NF-kB-GFP fluorescence, overnight. inhibition, % at 5 µM. 1,300 compounds, 64% hits; in the data active = inhibition above about 40%;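 also: stimulus PAF is a Pseudomonas aeruginosa filtrate and not platelet activating factor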
Of the large screens only hits and unclear results are named; the others gave an inactive call (follow-up assays come after a bar, where shown). Shown are actives, neighbours in structure and some others; about 2.8% of the full set was active somewhere.

CN1CCC(OC(=O)c2cc3cc(Cl)cc(Cl)c3oc2=O)CC1	CF NFkB block 54.5 | CF NFkB inh conf 81.9
CCCCn1nnnc1C1(C)CCC(=O)N1CCOc1ccccc1 (stereo not drawn)	none (no result: MITF TRPM1 inh, Shn3 inh set2, Peg3 promoter, CF NFkB block, KKLEB tox)
O=[N+]([O-])c1ccc(-c2nn(-c3ccccc3)cc2/C=N/n2c(-c3cccs3)n[nH]c2=S)cc1	CF NFkB block 55.6 | CF NFkB inh conf inactive
O=C(Nc1cc(-c2nc3ncccc3o2)ccc1Cl)c1ccc([N+](=O)[O-])o1	MITF TRPM1 inh 79.3, Peg3 promoter 88.0, CF NFkB block 80.3 | CF NFkB inh conf inactive
CCCN(CC)c1ncnc2[nH]ncc12	CF NFkB block 81.3 | CF NFkB inh conf 63.5
COc1ccc(-c2cc(NC=O)c3ncc(-c4cc(OC)c(OC)c(OC)c4)n3c2)cc1	CF NFkB block 51.8 (no result: MITF TRPM1 inh) | CF NFkB inh conf 69.7
COc1ccccc1CNC(=O)[C@@H](NC(=O)C1CCN(C(=O)[C@@H]2CCCN2)CC1)C(C)C	none (no result: MITF TRPM1 inh)
O=C(COC(=O)c1c2c(nc3ccccc13)CCN(Cc1ccccc1)C2)Nc1c(F)cccc1F	Peg3 promoter 50.3, CF NFkB block 74.9 | CF NFkB inh conf 75.9
C=CCCN([C@H](CO)Cc1ccccc1)S(=O)(=O)c1ccccc1Br	none
CC(C)CN1C(=S)SC(C)(C)C1n1oc(=O)n(-c2ccccc2)c1=O (stereo not drawn)	none
CCNC(=O)c1cc2c(=O)n3cccc(C)c3nc2n(CCc2ccccc2)c1=N	none (no result: Shn3 inh set2)
Cc1cccc(N=c2oc3cc(O)ccc3cc2C(N)=O)c1	CF NFkB block 67.8 | CF NFkB inh conf 71.8
CCOC(=O)c1ccc(NC(=O)CSc2nc3sc(C(=O)O)c(C)c3c(=O)[nH]2)cc1	none
COc1cccc(NC(=O)Cn2nnc(C(=O)Nc3cc(Cl)ccc3OC)c2N)c1	CF NFkB block 55.7 | CF NFkB inh conf inactive
NC(=O)N/N=C/C=C/c1ccc(F)cc1	none
CCOC(=O)C1(C)NC(c2ccccc2F)C2C(=O)N(CC)C(=O)C21 (stereo not drawn)	none
FC(F)(F)c1ccccc1Cc1c(-c2ccco2)nc2ccc(Br)cn12	CF NFkB block 62.5 (no result: MITF TRPM1 inh) | CF NFkB inh conf inactive
O=C(NC(=S)Nc1ccc(Cl)cn1)c1cc([N+](=O)[O-])ccc1N1CCOCC1	none
O=C(CN1C(=O)NC2(CCCCCC2)C1=O)NCCc1ccc(F)cc1	none
COc1ccc(OC)c(Nc2ncnc3ccc(Br)cc23)c1	CF NFkB block 53.6 | CF NFkB inh conf 68.2
CC1CCCN(S(=O)(=O)c2ccc(NC(=O)C3CCN(C(=O)c4ccco4)CC3)cc2)C1 (stereo not drawn)	none
O=C(c1nnsc1S(=O)(=O)c1ccc(Cl)cc1)N1CCOCC1	MITF TRPM1 inh 73.4, Shn3 inh set2 95.2, Peg3 promoter 95.0, CF NFkB block 90.5 | CF NFkB inh conf 95.6
Cc1ccccc1OCC(=O)OCC(=O)Nc1cc(S(=O)(=O)N2CCCCC2)ccc1Cl	none
CC(OC(=O)Cc1c[nH]c2ccccc12)C(=O)Nc1ccccc1F (stereo not drawn)	none
COc1ccc(-c2ccc3[nH]c4c(c3c2)CCN2C[C@@H]([C@H](C)OC(=O)Nc3cc(Cl)cc(Cl)c3)[C@@H](N(C)C(=O)Nc3cc(Cl)cc(Cl)c3)C[C@@H]42)cc1	none (no result: MITF TRPM1 inh)
Fc1cccc(Cc2c(-c3ccco3)nc3ccc(Cl)cn23)c1	CF NFkB block 63.2 (no result: MITF TRPM1 inh) | CF NFkB inh conf inactive
COc1ccc(C(C)=O)cc1CSc1ccc2c(c1)OCCO2	none
CCCCN1C(=O)C(=O)c2cc(Cl)ccc21	CF NFkB block 63.4 | CF NFkB inh conf 47.1
NC(=O)c1ccc(=O)n(Cc2ccc(Cl)cc2Cl)c1	none
COc1cccc(-c2cnc3c(NC=O)cc(-c4ccc(OC)cc4OC)cn23)c1	CF NFkB block 63.2 (no result: MITF TRPM1 inh) | CF NFkB inh conf 76.0
CCN(C(=O)COC(=O)c1ccc(N2C(=O)c3ccccc3C2=O)cc1)C1CCS(=O)(=O)C1 (stereo not drawn)	none
C=CCNc1nc(NCCOC)c2sc(-c3ccccc3)cc2n1	none (no result: MITF TRPM1 inh)
CCOc1ccc(Nc2ccnc3cc(Cl)ccc23)cc1	none
COc1ccc(NC(=O)Cn2nnc(C(=O)Nc3ccc(F)c(Cl)c3)c2N)cc1	CF NFkB block 60.6 | CF NFkB inh conf inactive
Cc1c(CCC(=O)O)c(=O)oc2cc(OCc3cccc(F)c3)ccc12	none
Cc1c(C(=O)N/N=C/c2cccnc2)nnn1-c1nonc1N	none
COc1ccccc1-c1cc(NC=O)c2ncc(-c3cccc(C(C)=O)c3)n2c1	CF NFkB block 59.1 (no result: MITF TRPM1 inh) | CF NFkB inh conf 44.4
CCC(/C=C1\Sc2ccc(OC)cc2N1CC)=C\c1sc2ccc(OC)cc2[n+]1CCCS(=O)(=O)[O-]	none
CCN(C[C@H]1N[C@@](Cc2ccccc2)(C(=O)OC)[C@H]2C(=O)N(Cc3ccccc3)C(=O)[C@@H]12)C(=O)Nc1ccc(C(F)(F)F)cc1	CF NFkB block 50.9 | CF NFkB inh conf inactive
COc1cccc(Nc2ncnc3ccc(Br)cc23)c1	CF NFkB block 62.2 (no result: MITF TRPM1 inh) | CF NFkB inh conf 86.7
COC(=O)c1ccc2nc(-c3ccco3)c(Cc3ccccc3)n2c1	CF NFkB block 53.9 (no result: MITF TRPM1 inh) | CF NFkB inh conf inactive
COc1cc(CNCc2ccccc2)cc(Cl)c1OC	none
CC(=O)Nc1ccc(NC(=O)COC(=O)c2c3c(nc4ccccc24)CCN(Cc2ccccc2)C3)cc1	CF NFkB block 56.8 | CF NFkB inh conf 72.1
CNc1ccc2ncc(-c3cccc(C(=O)N(C)C)c3)n2n1	CF NFkB block 85.6 (no result: MITF TRPM1 inh) | CF NFkB inh conf 98.4
CC1=C(/C=C/C(C)=C/C=C/C(C)=C\C(=O)O)C(C)(C)CCC1	CF NFkB block 65.9 | CF NFkB inh conf 69.8
Fc1cccc(Cc2c(-c3ccco3)nc3ccc(Br)cn23)c1	CF NFkB block 52.0 (no result: MITF TRPM1 inh) | CF NFkB inh conf inactive
COc1ccc(-c2cc(NC=O)c3ncc(-c4ccc(OC)c(OC)c4)n3c2)c(OC)c1	CF NFkB block 60.3 (no result: MITF TRPM1 inh) | CF NFkB inh conf 87.1
NC(CO)c1csc(Nc2ccc(C(F)(F)F)cn2)n1 (stereo not drawn)	none (no result: MITF TRPM1 inh)
COc1ccc(Nc2c3c(nc4ccccc24)CCC3)cc1	none
COc1ccc(Cl)cc1NC(=O)c1nnn(CC(=O)Nc2ccc(OC)c(OC)c2)c1N	CF NFkB block 50.3 | CF NFkB inh conf inactive
COc1ccc2cc(C(N)=O)c(=Nc3ccc(C)cc3)oc2c1	CF NFkB block 62.9 | CF NFkB inh conf 95.9
CC(C)c1ccc(NC(=O)Nc2nc(C(N)CCc3ccccc3)cs2)cc1 (stereo not drawn)	Shn3 inh set2 96.7, Peg3 promoter 98.4, CF NFkB block 54.3 (no result: MITF TRPM1 inh) | CF NFkB inh conf inactive
CC1(O)CC(c2ccc(Cl)cc2)=NN1C(=O)c1ccc(Cl)cc1 (stereo not drawn)	CF NFkB block 58.1 | CF NFkB inh conf 76.0
Cn1nccc1C(=O)Nc1cc(Cl)ccc1Cl	CF NFkB block 69.5 (no result: MITF TRPM1 inh) | CF NFkB inh conf inactive
CCN(CC)CCCN=Cc1c(O)n(-c2c(C)cccc2C)c(=O)c2ccccc12	none (no result: MITF TRPM1 inh)
